The supplement of paper PMC8371130
Where a name gives a salt, the structure may show the parent alone.

Tested on: HL-1
Test: relative cell viability (CellTiter-Glo) vs DMSO control (% of DMSO control); higher = more viable cells
How it was run: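 In 384-well plates, 1000 HL-1 mouse atrial cardiomyocytes per well were plated with compounds at 40, 200, 1000 or 5000 nM in 0.01% DMSO. Hypoxia at 1% O2 for 48 h began one day later and was followed by 24 h of reoxygenation, with parallel plates held in normoxia. CellTiter-Glo luminescence gave cell viability relative to vehicle-treated control cells.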

[1] = oxygen condition: hypoxia 48 h (1% O2) + reoxygenation 24 h, 40 nM
[2] = oxygen condition: hypoxia 48 h (1% O2) + reoxygenation 24 h, 200 nM
[3] = oxygen condition: hypoxia 48 h (1% O2) + reoxygenation 24 h, 1000 nM
[4] = oxygen condition: hypoxia 48 h (1% O2) + reoxygenation 24 h, 5000 nM
[5] = oxygen condition: normoxia 72 h, 40 nM
[6] = oxygen condition: normoxia 72 h, 200 nM
[7] = oxygen condition: normoxia 72 h, 1000 nM
[8] = oxygen condition: normoxia 72 h, 5000 nM

| Structure (SMILES) | relative cell viability [1] | relative cell viability [2] | relative cell viability [3] | relative cell viability [4] | relative cell viability [5] | relative cell viability [6] | relative cell viability [7] | relative cell viability [8] |
| --- | --- | --- | --- | --- | --- | --- | --- | --- |
| O=C1CN2Cc3c(ccc(Cl)c3Cl)N=C2N1 [Anagrelide HCl] | 97.6 | 98.7 | 97.5 | 108 | 99.8 | 100 | 105 | 111 |
| O=S(=O)(O)CCS [Mesna] | 105 | 102 | 116 | 120 | 112 | 109 | 112 | 123 |
| CC(C)(OCc1nn(Cc2ccccc2)c2ccccc12)C(=O)O [Bindarit] | 99.2 | 99.8 | 100 | 3.69 | 96.7 | 100 | 95.7 | 3.69 |
| Clc1ccccc1CN1CCc2sccc2C1 [Ticlopidine HCl] | 96.8 | 94.8 | 97 | 103 | 94.9 | 97.1 | 95.5 | 108 |
| Cc1onc(-c2ccccc2)c1-c1ccc(S(N)(=O)=O)cc1 [Bextra] | 101 | 97.9 | 104 | 107 | 103 | 100 | 95.1 | 111 |
| CCCCC1=NC2(CCCC2)C(=O)N1Cc1ccc(-c2ccccc2-c2nnn[nH]2)cc1 [Irbesartan] | 103 | 102 | 107 | 108 | 107 | 105 | 102 | 107 |
| CCCC(CCC)C(=O)O [Valproic acid sodium salt] | 106 | 117 | 113 | 111 | 104 | 111 | 123 | 111 |
| Cc1nc2n(c(=O)c1CCN1CCC(c3noc4cc(F)ccc34)CC1)CCCC2O (stereo not drawn) [Paliperidone] | 106 | 107 | 106 | 104 | 104 | 109 | 105 | 118 |
| CC=CC1=C(C(=O)O)N2C(=O)[C@@H](NC(=O)[C@H](N)c3ccc(O)cc3)[C@H]2SC1 [Cefprozil hydrate] | 95.4 | 104 | 105 | 104 | 102 | 103 | 100 | 107 |
| Clc1ccc2c(c1)C(N1CCNCC1)=Nc1ccccc1O2 [Amoxapine] | 102 | 100 | 104 | 109 | 98.5 | 105 | 111 | 113 |
| CN1C[C@@H]2C[C@H]1CN2c1cc2c(cc1F)c(=O)c(C(=O)O)cn2C1CC1 [Danofloxacin Mesylate] | 106 | 104 | 111 | 108 | 111 | 101 | 103 | 107 |
| S=c1[nH]cnc2nc[nH]c12 [Mercaptopurine] | 112 | 104 | 111 | 99.1 | 103 | 103 | 108 | 103 |
| Nc1ccn([C@@H]2O[C@H](CO)[C@@H](O)C2(F)F)c(=O)n1 [Gemcitabine] | 3.81 | 3.59 | 4.33 | 3.65 | 3.56 | 3.5 | 3.75 | 3.7 |
| CC1CC(OC(=O)C(O)c2ccccc2)CC(C)(C)C1 (stereo not drawn) [Cyclandelate] | 104 | 106 | 106 | 118 | 103 | 108 | 110 | 115 |
| Nc1ccn([C@@H]2O[C@H](CO)[C@@H](O)[C@@H]2O)c(=O)n1 [Cytarabine] | 89.2 | 75.5 | 44.9 | 5.82 | 84.9 | 64.3 | 35.7 | 4.29 |
| CC[C@@H]1C(=O)OC[C@@H]1Cc1cncn1C [Pilocarpine HCl] | 104 | 111 | 105 | 110 | 115 | 104 | 106 | 119 |
| Cn1ccnc1S [Methimazole] | 102 | 99.9 | 105 | 98.1 | 107 | 100 | 95.4 | 95.9 |
| Cc1ccc(O)c([C@H](CCN(C(C)C)C(C)C)c2ccccc2)c1 [Tolterodine tartrate] | 108 | 105 | 102 | 109 | 104 | 112 | 107 | 110 |
| CC1=NN(c2ccc(C)c(C)c2)C(=O)/C1=N\Nc1cccc(-c2cccc(C(=O)O)c2)c1O [Eltrombopag] | 105 | 86 | 109 | 107 | 106 | 112 | 111 | 108 |
| CC(C)(C#N)c1cc(Cn2cncn2)cc(C(C)(C)C#N)c1 [Anastrozole] | 94.2 | 99.5 | 57.7 | 34.5 | 100 | 93.2 | 87.9 | 22.4 |
| CN(C)CCCN1c2ccccc2Sc2ccc(C(F)(F)F)cc21 [Triflupromazine HCl] | 98.8 | 105 | 102 | 106 | 102 | 99.3 | 101 | 106 |
